Hits are enriched below; roughly 7.8% of the tested compounds scored in any of these assays.
HCMV antiviral = qHTS Assay for inhibitors of the human cytomegalovirus (HCMV); HFF cells, HCMV-luciferase reporter, 72 h; active compounds read low; activity change, negative = inhibition, % at 57.5 µM; hit rate 4.5% among 410,000; AID 1259415, 2018; in the data active means activity change below about -60%; inconclusive means no clear call, values can overlap the other calls; inactive means above about -39%
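After 16 h attachment at 37C, HFF cells received test compound and HCMV-luciferase (1 PFU/cell); reporter luminescence read 72 h later, data normalized against buffer-only and known inhibitor Salinomycin.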
Vaccinia Venus = qHTS for Stage-Specific Inhibitors of Vaccinia Orthopoxvirus: Venus Reporter Primary qHTS; Potency, µM (series often up to 36.5 µM), inactives show at the top dose activity change, negative = inhibition, actives largely listed as inhibitors; Vaccinia virus Venus reporter expression, fluorescence; AID 720580, 2013; hit rate 0.46% among 330,000; calls by dose curve; tested in A549 cells; further: potency means the concentration at half of the fitted maximal effect; nearly all actives have a fitted effect of over 30% in size
Lassa entry inh = qHTS for Inhibitors of binding or entry into cells for Lassa Virus. Lassa virus pseudotype entry inhibition, cell reporter. Potency, µM (titrated, usually from 37.9 µM), for the others: top-dose activity change, negative = inhibition, hits mostly inhibitors. hit rate 1.2% among 300,000; calls by dose curve; tested in HEK293 cells; further: potency means the concentration at half of the fitted maximal effect; nearly all actives have a fitted effect of over 50% in size
Marburg entry inh = qHTS for inhibitors of binding or entry into cells for Marburg Virus; hit rate 1.8% among 300,000; Marburg virus pseudotyped entry inhibition, cell reporter; Potency, µM (titrated, usually from 37.8 µM), for inactives: top-dose activity change, negative = inhibition, hits mostly inhibitors; AID 540276, 2011; calls by dose curve; tested in HEK293 cells; further: potency means the concentration at half of the fitted maximal effect
HCV inh = qHTS Assay for Inhibitors of Hepatitis C Virus (HCV); Huh7.5.1 HCVcc-Cre infection, luciferase reporter, 44 h; Potency, µM (series often up to 41.8 µM), for inactives: at the highest dose activity change, negative = inhibition, actives largely listed as inhibitors; hit rate 3.4% among 340,000; AID 651820, 2012; active means well fitted inhibition curve with a large enough effect; inconclusive means small, poorly fitted or top-dose-only effect, or another doubt; inactive means no such curve, though single readings can be large or run the other way; further: potency means the concentration at half of the fitted maximal effect
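A cell-based infection assay in which seeded cells (1,000 per well) receive test compound after 4 h, are inoculated with HCVcc-Cre at approximately 0.5 moi, and are incubated 44 h before luminescence detection.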
VACV mCherry inh = qHTS for Stage-Specific Inhibitors of Vaccinia Orthopoxvirus: mCherry Reporter Primary qHTS; Potency, µM (top dose mostly 36.5 µM), for the others: at the highest dose activity change, negative = inhibition, actives largely listed as inhibitors; hit rate 0.63% among 310,000; Vaccinia virus mCherry reporter infection, fluorescence; calls by dose curve; tested in A549 cells; further: potency means the concentration at half of the fitted maximal effect; nearly all actives have a fitted effect of over 35% in size
* marks the source's active call; other numbers are inactive results; i = inactive; ? = inconclusive; nt = no result given; [ ] = another dose, or the depositor's remark. On the % scale 0 is the no-effect control and ±100 the full control effect.

SMILES	HCMV antiviral	Vaccinia Venus	Lassa entry inh	Marburg entry inh	HCV inh	VACV mCherry inh
CC(=O)c1c(N2CCN(C(=O)c3ccco3)CC2)nc(=S)n(-c2ccccc2)c1C	-4	-16%	14%	-9%	15%	i
C=CCOC(=O)C(C(C)=O)[C@@H](NC(=O)OC)c1ccco1 (some centres undefined)	nt	nt	nt	19%[14.2 µM]	nt	nt
COc1ccc(-c2nc(N/N=C(\C)c3ccc(O)cc3)c3ccccc3n2)cc1	-19	nt	nt	nt	10µM*	nt
COc1ccccc1N1CCN(C(=O)C2CCN(S(=O)(=O)c3ccc(F)cc3)CC2)CC1	37	nt	-4%	?	-1%	nt
CC(Nc1nc(-c2cccnc2)nc2ccccc12)c1ccc(F)cc1 (centres undefined)	-34	-27%	-2%[46.1 µM]	?	8.9µM*	?
Cc1cc(=O)n2c(C(=O)Nc3ccc(Br)cc3)c(C(=O)Nc3ccccc3)sc2n1	-8	2%	2%[46.1 µM]	-2%[46.1 µM]	nt	-5%
COc1ccc(C(=O)NCC2(c3ccc(OC)c(OC)c3)CCCC2)c(OC)c1	41	nt	nt	nt	14µM*	nt
OC(COc1ccc(Cl)cc1)CN1C2=NCCCN2c2ccccc21 (centres undefined)	12	-44%	-9%	?	13µM*	nt
CC(C)(C)c1ccc(-n2ncc3c2CCCC3NC(=O)CCN2CCCO2)cc1 (centres undefined)	?	nt	nt	nt	13µM*	nt
CCNc1nn2ccccc2c1/C=C(\C#N)C(=O)OCC	-15	-30%	nt	nt	10µM*	-19%
COc1cc2nc(/C=C/c3cc(OC)c(OC)c(OC)c3)sc2cc1SC	-32	?	?	7.1µM*	10µM*	?
COc1cccc(-c2cc3c(Nc4cccc(NS(C)(=O)=O)c4)nccc3n2C)c1	-33	nt	nt	nt	nt	nt
Cc1cccc(C)c1NC(=O)CSc1nc(C)c(CC(=O)c2ccc(Br)cc2)c(C)c1C#N	43	-2%	18µM*	?	9%	nt
O=C(c1ccc2c(c1)N(Cc1cccc(Cl)c1)C(=O)c1ccccc1S2=O)N1CCN(c2cccc(C(F)(F)F)c2)CC1 (centres undefined)	?	-24%	-28%[46.1 µM]	nt	nt	?
Cc1cc(C)c2nc(Cl)c(CN(Cc3ccco3)C(=O)Nc3ccccc3C)cc2c1	-63*	?	?	?	?	-26%
COc1cccc(NC(=O)Cn2c(=O)n(-c3ccccc3)c(=O)c3oc4ccccc4c32)c1	-68*	-18%	?	?	24%	0%
Cc1ccc(N/N=C/c2ccc3c(c2)OCCO3)cc1Cl	-29	-9%	-4%	?	-5%	-23%
COc1ccc(NC(=O)Cn2c3ncccc3c(=O)n2-c2ccc(C)c(C)c2)c(OC)c1	-2	-14%[7.34 µM]	-15%[46.1 µM]	nt	nt	-17%[7.34 µM]
Cc1ccc2nc(-c3ccc(NC(=O)c4ccco4)cc3)[nH]c2c1	-7	nt	?	?	?	nt
COc1ccc2nc(N=NC3=C(O)CC(C)(C)CC3=O)sc2c1	-95*	-7%	15µM*	13µM*	?	?
Cc1cc(C)c(OCC(=O)N(Cc2ccc(N(C)C)cc2)Cc2ccco2)c(C)c1	34	-11%	-18%[46.1 µM]	1%[46.1 µM]	nt	-15%
O=S(=O)(NCC1CC1)c1cc(Cl)cc(Cl)c1	-65*	-10%	10%[46.1 µM]	-18%[46.1 µM]	3%	i
CC(=O)c1ccc(C(=O)NCc2nc(-c3ccccc3NC(=O)c3cc(C)oc3C)oc2C)cc1	nt	-1%	nt	nt	nt	-11%
COc1ccc(-c2nc(NCCCN(C)C)c3ccccc3n2)cc1	130	nt	nt	nt	?	nt
CCn1cc[n+](C)c1P(c1ccccc1)c1ccccc1	-76*	nt	nt	nt	9%	nt
SMILES	HCMV antiviral	Vaccinia Venus	Lassa entry inh	Marburg entry inh	HCV inh	VACV mCherry inh
Cc1cccc2c(Nc3ccc4c(c3)OCO4)nc(CN3CCC(N4CCCCC4)CC3)nc12	nt	-12%	nt	nt	nt	i
O=c1c2ccccc2nc(/C=C/c2ccc([N+](=O)[O-])o2)n1-c1ccc(O)cc1	-100*	-25%	?	3.2µM*	?	3.5µM*
O=C(Nc1ccc2nc(SCC(=O)N3CCc4ccccc43)sc2c1)c1cccc(F)c1	-5	-8%	-14%[46.1 µM]	-8%[46.1 µM]	nt	-11%
O=C(CSc1nnc(NC(=O)c2ccccc2)s1)NCC1CCCO1 (centres undefined)	33	-10%	-19%	-14%	4%	-9%
CCOC(=O)c1c(NC(=O)CSc2c[nH]c3ccccc23)sc2c1CCC2	58	-27%	?	?	?	?
CC(C)c1ccc(CN(C)C(=O)c2ccc(S(=O)(=O)NCc3ccco3)cc2)cc1	?	nt	nt	nt	6.3µM*	nt
O=C(NN1C(=O)c2ccc(-c3ccc4c(c3)C(=O)N(NC(=O)c3cccnc3)C4=O)cc2C1=O)c1cccnc1	-77*	-15%	20%[46.1 µM]	-10%	4%	-16%
O=[N+]([O-])c1ccc2c(c1)CCCO[C@]21O[C@H](CCO)C[C@H](O)[C@H]1O	-15	nt	nt	nt	nt	nt
CCC1CCCCN1CCCNC(=O)Cn1nc(-c2ccc(C)cc2)ccc1=O (centres undefined)	-71*	-11%	-5%	?	?	-3%
O=S(=O)(c1ccccc1)c1nc(-c2ccco2)oc1SCc1ccc(F)cc1	-4	-16%	7%[46.1 µM]	-2%[46.1 µM]	nt	-16%
NC(=O)CSc1nc2scc(-c3ccc(Cl)cc3)c2c(=O)n1Cc1ccccc1	?	-21%	-14%[46.1 µM]	-17%[46.1 µM]	2%	-6%
COc1ccc2nc3cc(Cl)ccc3c(C#N)c2c1	-21	-4%	25%	-1%[46.1 µM]	11%	-22%
O=C1OC(Nc2ccc3c(c2)OCO3)c2ccccc21 (centres undefined)	-97*	?	-4%	-24%	?	?
CC(=O)c1ccc2cccc3c2c1N=CN3C	-63*	-8%	-1%	5%	-10%	-15%
COc1ccc(C2(Nc3cccc(C(=O)O)c3C)C(=O)c3ccccc3C2=O)cc1	3	-5%	?	nt	nt	i
CC1CC1c1ccc(/C=C(\C#N)C(=O)Nc2ccc(Cl)cc2Cl)o1 (centres undefined)	-64*	3%	-6%	?	?	-20%
Cc1ccc(CCNC(=O)NCc2noc3ccc(C)cc23)cc1	-11	-1%	-7%[46.1 µM]	nt	nt	-4%
CC(=O)N1c2ccc(S(=O)(=O)N3CCCC(C(=O)Nc4cc(C)cc(C)c4)C3)cc2CC1C (centres undefined)	8	?	nt	nt	-29%	-20%
COc1ccc(Nc2nc(N3CCOCC3)nc(N3CCOCC3)n2)c(OC)c1	2	nt	nt	nt	?	nt

Screening results (PubChem)
